From PubChem BioAssay AID1159580 (chemical genetic matrix, 2015)
The whole screen tested about 5,500 compounds, of which about 2,000 (36%) were called active. Not shown: some 18% with an inconclusive outcome. Rule as the data show it: active = normalized growth mostly below about 0.91 (no sharp cut-off); inconclusive = no clear call, values can overlap the other calls; inactive = mostly above about 0.92. The list shows a part of the results.

Test: chemical genetic growth profiling, strain panel (AID 1159580);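 also: tested at 20 µM; growth read once vehicle control cultures reached saturation at 30 °C; 1 = growth at the plate median or of vehicle wells; lower values mean less growth of the strain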
Details: S. cerevisiae deletion strains, growth OD

Measured: normalized growth

COC(=O)c1cc2c(cn1)[nH]c1ccccc12
inactive: locus YAL040C, strain CLN3, active compounds read low 0.978 | locus YCL061C, strain MRC1 (second series), active compounds read low 1 | locus YDR150W, strain NUM1, active compounds read low 0.999 | locus YDR363W, strain ESC2, active compounds read low 0.996 | locus YER002W, strain NOP16, active compounds read low 0.986 | locus YMR263W, strain SAP30, active compounds read low 1 | locus YMR307W, strain GAS1, active compounds read low 0.998 | locus YNL153C, strain GIM3, active compounds read low 0.995 | locus YNL175C, strain NOP13, active compounds read low 0.988 | locus YNL197C, strain WHI3, active compounds read low 0.993 | locus YNL224C, strain SQS1, active compounds read low 0.981 | locus YNL322C, strain KRE1, active compounds read low 1.01 | locus YOR083W, strain WHI5 (second series), active compounds read low 0.96 | locus YPL241C, strain CIN2, active compounds read low 1
